uPA surface inh = blocks generation of uPA at the cell surface. cell surface uPA generation assay, qHTS. Potency, µM (top dose mostly 38.3 µM), usual class: inhibitors. hit rate 0.31% among 330,000. AID 540303; active means well fitted inhibition curve with a large enough effect; inconclusive means small, poorly fitted or top-dose-only effect; inactive means no such curve, though single readings can be large or run the other way; tested in mouse RAW 264.7 cells; further: nearly all actives have a fitted effect of over 55% in size
TSHR antag = human thyrotropin receptor antagonism; P16473; TSHR-expressing cells, TSH-stimulated cAMP HTRF, 2 h; stronger effect = lower value; activity change, negative = inhibition, % at 11.5 µM; hit rate 0.2% among 330,000; AID 504810;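 active means activity change below a set negative limit, meaning inhibition stronger than a set level, cut at about -70% in these data; inconclusive means activity change between two set negative limits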
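Freshly harvested TSHR cells receive pin-tooled compound, then EC80 TSH at 4nM final. After 2 hours at 37 deg C, antibody in lysis buffer and cAMP-d2 are added; 30 minutes at ambient temperature precede the HTRF read.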
PLK1 PBD block = inhibitors of human PLK1 polo-box domain binding | P53350 | Plk1 PBD binding of FITC phosphopeptide, fluorescence polarization | Potency, µM, most hits filed as inhibitors | hit rate 2.8% among 360,000 | AID 720504; further: series mostly up to about 57 µM; nearly all actives have a fitted effect of over 65% in size
TSG101-PTAP inh = blocks PTAP/TSG101 interaction to inhibit HIV-1 budding | Q99816 | Fluorescence polarization, FITC-PTAP peptide / Tsg101 binding | Potency, µM (top dose mostly 115 µM), usual class: inhibitors | 340,000 tested, under 10 active | AID 493005; active means well fitted inhibition curve with a large enough effect in the main read-out, with a control signal flat, not every such curve was filed as active; inconclusive means small, poorly fitted or top-dose-only effect, or effect the other way, or a change in a side signal; inactive means no such curve, though single readings can be large or run the other way
Target sequence (Q99816 whole entry, looked up): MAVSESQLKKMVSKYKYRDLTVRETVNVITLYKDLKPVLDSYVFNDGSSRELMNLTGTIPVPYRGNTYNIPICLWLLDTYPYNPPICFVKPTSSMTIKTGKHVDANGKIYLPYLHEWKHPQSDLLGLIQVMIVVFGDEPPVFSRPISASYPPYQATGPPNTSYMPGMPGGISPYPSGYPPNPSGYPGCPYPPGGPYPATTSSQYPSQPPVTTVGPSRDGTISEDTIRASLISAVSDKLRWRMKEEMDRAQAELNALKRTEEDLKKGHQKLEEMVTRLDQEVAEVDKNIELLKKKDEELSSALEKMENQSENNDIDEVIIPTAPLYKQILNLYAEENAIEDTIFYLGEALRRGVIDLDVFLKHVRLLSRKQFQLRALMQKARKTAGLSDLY
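Fluorescence anisotropy tracks displacement of a FITC-tagged PTAP peptide (50 nM) from the Tsg101 binding domain (10 uM), following a 20 min room-temperature incubation at pH 7.5.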
VDR inhibitor = blocks the human vitamin D receptor | P11473 | VDR-SRC2-3 peptide fluorescence polarization, 2 h | Potency, µM, hits mostly inhibitors | hit rate 0.93% among 400,000
Target sequence (P11473 whole entry, looked up): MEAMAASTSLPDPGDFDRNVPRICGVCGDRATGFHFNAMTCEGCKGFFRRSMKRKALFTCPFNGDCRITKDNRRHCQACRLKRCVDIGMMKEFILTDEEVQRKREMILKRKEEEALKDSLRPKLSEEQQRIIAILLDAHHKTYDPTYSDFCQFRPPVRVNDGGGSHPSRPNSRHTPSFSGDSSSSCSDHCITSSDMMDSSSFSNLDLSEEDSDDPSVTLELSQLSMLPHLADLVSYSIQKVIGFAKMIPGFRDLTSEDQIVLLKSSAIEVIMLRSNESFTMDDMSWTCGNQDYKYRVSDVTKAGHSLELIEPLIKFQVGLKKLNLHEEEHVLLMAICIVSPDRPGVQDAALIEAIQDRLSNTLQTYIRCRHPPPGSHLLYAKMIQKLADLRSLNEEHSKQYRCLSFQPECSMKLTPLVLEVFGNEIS
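Inhibition of the VDR/SRC2-3 peptide interaction is quantified by fluorescence polarization. Compounds (23 nl, pintool) incubate with the reagents for 2 hours at ambient room temperature.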
Each line names hits and unclear results; the compound was inactive in the other large screens; ! = repeats disagree. Hits are enriched below; roughly 3.1% of the tested compounds scored in any of these assays. Unless noted, the call rests on the fitted dose curve; in most records, active means well fitted curve in the direction sought with a large enough effect; inconclusive means small, poorly fitted or top-dose-only effect, or another doubt; inactive means no such curve, though single readings can be large; an effect the other way counts as inactive or inconclusive.

CC(=O)OCOCC(=O)OCO[P+](=O)C(OCOC(C)=O)c1cc([N+](=O)[O-])ccc1Oc1ccc(Br)cc1 (centres undefined)	none (no result: uPA surface inh, TSHR antag, PLK1 PBD block, TSG101-PTAP inh)
CCOC(=O)[C@]12Cc3cc4ccccc4cc3[C@H]1N(Cc1ccccc1)C(=O)c1cc(OC)ccc12	PLK1 PBD block 11µM (no result: uPA surface inh, TSHR antag, TSG101-PTAP inh, VDR inhibitor)
[O-]/[N+](=C/c1cccnc1)c1ccc(Br)cc1	PLK1 PBD block 11µM, VDR inhibitor 45µM
CCOC(=O)[C@]12Cc3c(cc(OC)c(OC)c3OC)[C@H]1N(Cc1ccccc1)C(=O)c1ccccc12	none (no result: TSHR antag)
CC(=O)O[C@@H]1C[C@@]2(C)C(c3ccoc3)C[C@H]3O[C@]32[C@]2(C)C(=O)C(O)=C3C(C)(C)C(=O)C=C[C@]3(C)C12 (some centres undefined)	VDR inhibitor 14µM (no result: uPA surface inh, TSHR antag, PLK1 PBD block, TSG101-PTAP inh)
CCOC(=O)[C@]12Cc3cc(Cl)ccc3[C@H]1N(C)C(=O)c1ccccc12	none (no result: uPA surface inh, TSHR antag, TSG101-PTAP inh, VDR inhibitor)
CC[C@@H]1[C@@H]2C[C@H]3[C@H]4N(C)c5ccccc5[C@@]45C[C@@H]([C@@H]2[C@@H]5O)N3[C@H]1O	none (no result: uPA surface inh, TSHR antag, PLK1 PBD block, TSG101-PTAP inh)
CCN(CC)C(=O)[C@H]1C[C@H](CC(=O)NCc2ccc(OC)c(OC)c2)C(=O)N2CCc3c([nH]c4ccc(Cl)cc34)[C@]12C	uPA surface inh 10µM
CCN(CC)P(=S)(c1c(C)nc2ccccn12)c1c(C)nc2ccccn12	uPA surface inh inconclusive, PLK1 PBD block 5.3µM, VDR inhibitor inconclusive
CS/C(N)=C(C#N)/C(C#N)=C(\N)SC	VDR inhibitor 45µM (no result: uPA surface inh, TSHR antag, PLK1 PBD block, TSG101-PTAP inh)
Cc1cc(C=C2C(=O)NC(=S)NC2=O)c(C)n1-c1ccc2c(c1)OCO2	PLK1 PBD block 2.7µM, VDR inhibitor 71µM
Cc1cc(/C=C2\C(=O)NC(=O)N(c3ccc(F)cc3)C2=O)c(C)n1-c1cccc(C(=O)O)c1	PLK1 PBD block 17µM
Brc1ccccc1	none
O=C(O)c1c(C(=O)O)c(-c2ccc(Br)cc2)n2c1CSC2	VDR inhibitor inconclusive
S=C(Nc1ccccc1)Nc1cccc(Br)c1	PLK1 PBD block 27µM
CCCCCC[C@H]1C(=O)O[C@H](C)[C@H](NC(=O)c2cccc(NC=O)c2O)C(=O)O[C@@H](C)[C@H]1OC(=O)CC(C)C	none (no result: uPA surface inh, TSHR antag, PLK1 PBD block, TSG101-PTAP inh)
O=C1C2CC=CCC2C(=O)N1SC(Cl)(Cl)Cl (centres undefined)	VDR inhibitor 4µM (no result: uPA surface inh, TSHR antag, PLK1 PBD block, TSG101-PTAP inh)
CCCCCN1C(=O)c2cc(OC)ccc2[C@@]2(C(=O)OCC)Cc3cc(Cl)ccc3[C@@H]12	PLK1 PBD block 4.7µM (no result: uPA surface inh, TSHR antag, TSG101-PTAP inh, VDR inhibitor)
O=C1CS[C@@H](c2ccccc2Cl)c2cc(Cl)ccc2N1	none (no result: uPA surface inh, TSHR antag, PLK1 PBD block, TSG101-PTAP inh)
Cc1ccc(-c2nn(Cc3ccccc3)cc2C=O)cc1	none
C(=NC12CN3CN(CN(C3)C1)C2)c1cccs1	none
CCOC(=O)[C@]12Cc3cc4ccccc4cc3[C@H]1N(Cc1ccccc1)C(=O)c1ccccc12	PLK1 PBD block 12µM (no result: uPA surface inh, TSHR antag, TSG101-PTAP inh, VDR inhibitor)
CN1C2CCC1CC(OC(=O)c1ccc(Cl)cc1)C2 (centres undefined)	PLK1 PBD block 27µM
O=C(O)CCC(CP(=O)(O)O)C(=O)O (centres undefined)	none (no result: uPA surface inh, TSHR antag, PLK1 PBD block, TSG101-PTAP inh)
CCOc1ccc(C(=O)OC2CC3CCC(C2)N3C)cc1 (centres undefined)	none
CN1C(=O)C(=Cc2ccc(N3CCOCC3)o2)C(=O)N(C)C1=O	TSG101-PTAP inh inconclusive
CCN1C(=O)NC(=O)/C(=C\c2cn(CC(=O)O)c3ccccc23)C1=O	none (no result: uPA surface inh, PLK1 PBD block, TSG101-PTAP inh, VDR inhibitor)
CCOC(=O)[C@]12Cc3cc(Cl)ccc3[C@H]1N(CC(=O)OC)C(=O)c1ccccc12	PLK1 PBD block 4.2µM (no result: uPA surface inh, TSHR antag, TSG101-PTAP inh, VDR inhibitor)
O=C(O)Cn1cc(/C=C2\C(=O)NC(=O)N(Cc3ccco3)C2=O)c2ccccc21	PLK1 PBD block 9.5µM, VDR inhibitor inconclusive
CC(C)C[C@H](NC(=O)CNC(=O)[C@H](CCC(N)=O)NC(=O)[C@H](Cc1ccc(O)cc1)NC(=O)[C@@H](NC(=O)[C@H](Cc1ccc(O)cc1)NC(=O)CNC(=O)[C@@H](N)CCCN=C(N)N)C(C)C)C(=O)O	none (no result: uPA surface inh, TSHR antag, PLK1 PBD block, TSG101-PTAP inh)
CCOP(=S)(OCC)Oc1nc(Cl)c(Cl)cc1Cl	PLK1 PBD block 30µM, VDR inhibitor 32µM
O=C(O)COc1nc(Cl)c(Cl)cc1Cl	none (no result: uPA surface inh, TSHR antag, PLK1 PBD block, TSG101-PTAP inh)
CC1=NN(c2ccccc2)C(=O)C1/C=C1/C(=O)NC(=O)N(c2cc(C)cc(C)c2)C1=O (centres undefined)	none
CCOC(=O)[C@]12Cc3cc(OC)ccc3[C@H]1N(CCC(=O)OC)C(=O)c1cc(OC)ccc12	PLK1 PBD block 13µM (no result: uPA surface inh, TSHR antag, TSG101-PTAP inh, VDR inhibitor)
Fc1ccccc1CNC1CN2CCC1CC2 (centres undefined)	PLK1 PBD block 19µM, VDR inhibitor inconclusive
C[C@@H](N)Cc1cnc[nH]1	VDR inhibitor 79µM!
CON(C)C(=O)Nc1ccc(Br)c(Cl)c1	none (no result: uPA surface inh, TSHR antag, PLK1 PBD block, TSG101-PTAP inh)
O=C(OC1Cc2c(O)cc(O)cc2OC1c1cc(O)c(O)c(O)c1)c1cc(O)c(O)c(O)c1 (centres undefined)	VDR inhibitor 50µM (no result: uPA surface inh, TSHR antag, PLK1 PBD block, TSG101-PTAP inh)
CC(=O)OC1C[C@@]2(C)C(c3ccoc3)C[C@H]3O[C@@]32[C@@]2(C)C(=O)C(O)=C3C(C)(C)C(=O)C=C[C@]3(C)C12 (some centres undefined)	VDR inhibitor 4µM (no result: uPA surface inh, TSHR antag, PLK1 PBD block, TSG101-PTAP inh)
Nc1c(Cl)cc(-c2csc(NC(CO)c3nc4ccccc4n3CCOCCO)n2)cc1Cl (centres undefined)	uPA surface inh inconclusive, PLK1 PBD block inconclusive (no result: TSHR antag)
COC(=O)c1c(NC(=O)C2CC=CCC2C(=O)O)sc2c1CCCCC2 (centres undefined)	PLK1 PBD block inconclusive
COP(=S)(OC)Oc1nc(Cl)c(Cl)cc1Cl	VDR inhibitor 4.5µM (no result: uPA surface inh, TSHR antag, PLK1 PBD block, TSG101-PTAP inh)
Nc1ccc2ccc3cccc[n+]3c2c1	PLK1 PBD block 0.67µM, TSG101-PTAP inh inconclusive
O=C(Nc1nnc(-c2ccc3c(c2)CCCC3)o1)c1ccccc1	uPA surface inh 10µM
CCOC(=O)[C@]12Cc3cc(Cl)ccc3[C@H]1N(C(C)C)C(=O)c1ccccc12	PLK1 PBD block 9.5µM (no result: uPA surface inh, TSHR antag, TSG101-PTAP inh, VDR inhibitor)
Cc1ccc2c(c1)NP(=S)(Oc1ccccc1)N2 (centres undefined)	PLK1 PBD block inconclusive (no result: TSHR antag)
Cc1cc(C=C2C(=O)NC(=O)NC2=O)c(C)n1-c1ccc2c(c1)OCO2	none
CCCCC/C=C\C/C=C\C/C=C\CCCCC(=O)NCCc1ccc(O)c(O)c1	none (no result: uPA surface inh, TSHR antag, PLK1 PBD block, TSG101-PTAP inh)
O=C(O)c1cccc2c1NC(c1cccc([N+](=O)[O-])c1)C1CC(Sc3ccccc3[N+](=O)[O-])C(Cl)C21 (centres undefined)	PLK1 PBD block 13µM
O=C(C1=C[C@H](c2csc3ccccc23)C[C@H](OCCCCO)O1)N1CCN(Cc2ccc3c(c2)OCO3)CC1	uPA surface inh inconclusive
CC1(C)C2C[C@@H](O)[C@]3(C)C(CC[C@@]4(C)[C@H](c5ccoc5)C[C@H]5O[C@]543)[C@@]2(C)[C@@H](O)C[C@H]1O (some centres undefined)	none (no result: uPA surface inh, TSHR antag, PLK1 PBD block, TSG101-PTAP inh)
